# Screening results (PubChem BioAssay)
# Hits are enriched below; roughly 2.2% of the tested compounds scored in any of these assays.
# ZTA DNA inh = blocks Epstein-Barr virus ZTA, an EBNA-1 counter-screen. inhibition, % at 11 µM. 320,000 tested, 0.15% active. AID 2234. ZTA-DNA binding, fluorescence polarization. P03206; in the data active = inhibition above about 33%
# Target sequence (P03206 whole entry, looked up): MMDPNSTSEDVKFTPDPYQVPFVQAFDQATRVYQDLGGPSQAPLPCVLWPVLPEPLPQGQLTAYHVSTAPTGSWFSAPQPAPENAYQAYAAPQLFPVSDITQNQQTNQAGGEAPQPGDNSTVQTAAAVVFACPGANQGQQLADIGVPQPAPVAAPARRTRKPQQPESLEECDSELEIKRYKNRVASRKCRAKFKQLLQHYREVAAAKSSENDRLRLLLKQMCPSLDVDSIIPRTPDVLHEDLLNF
# NALP3 yeast inh = NALP3 inflammasome inhibitors in reconstituted yeast, primary screen, luminescence, uHTS. Yeast reconstituted NLRP3/ASC/caspase-1, beta-gal luminescence, 24 h. AID 2825, 2010. inhibition, % at 10 µM. 330,000 tested, 0.39% active;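 active = inhibition of 50% or more; inactive = inhibition below 50%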;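 also: plate controls were induced DMSO wells for no effect and uninduced yeast grown without galactose for full effect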
# dFosB act-1 = activators of delta FosB homodimer, primary screen, biochemical, fluorescence polarization, TAMRA-CDK5 oligo, single point; activation, % at 25 µM; 340,000 tested, 0.99% active; purified delta FosB; percent of positive-control signal above neutral wells;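 active = mean activation above about 17%, with every replicate also reaching it, limit read from the data, passing the limit was not always enough; inconclusive = only one of the two conditions met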
# Target sequence (P13346 whole entry, looked up): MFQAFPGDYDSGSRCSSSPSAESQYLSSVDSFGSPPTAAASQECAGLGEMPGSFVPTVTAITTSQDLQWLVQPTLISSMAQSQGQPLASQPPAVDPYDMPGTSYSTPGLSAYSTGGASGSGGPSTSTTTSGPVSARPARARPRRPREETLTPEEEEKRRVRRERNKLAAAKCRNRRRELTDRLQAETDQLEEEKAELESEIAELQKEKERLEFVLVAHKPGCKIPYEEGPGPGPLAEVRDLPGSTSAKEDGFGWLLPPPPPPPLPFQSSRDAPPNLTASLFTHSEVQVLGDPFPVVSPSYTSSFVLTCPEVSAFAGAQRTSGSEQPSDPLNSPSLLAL
# EBNA-1 inh = EBNA-1 DNA-binding inhibitors, primary screen, biochemical, fluorescence polarization. 300,000 tested, 0.34% active. AID 1950, 2009. inhibition, % at 14.8 µM; in the data active = inhibition above about 28%
# NALP1 yeast inh = NALP1 inflammasome inhibitors in reconstituted yeast, colorimetric, S. cerevisiae, triplicate retest | 280,000 tested, 0.61% active | inhibition, % at 10 µM | S. cerevisiae NALP1/ASC/caspase-1 growth, X-gal OD620, 72 h; in the data active = inhibition mostly above about 24%, no sharp cut-off; inactive = mostly below about 32%
# PolyA inhibitor = polyadenylation inhibitors in yeast reporter cells, primary screen, luminescence, S. cerevisiae; S. cerevisiae SKY197-pL101 polyadenylation reporter, beta-gal luminescence; efflux-impaired pdr1/pdr3 knockout yeast; score 100 = 6 SD above DMSO; activity score, % at 12 µM; AID 1875, 2009; 300,000 tested, 0.02% active;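 active = lowest replicate activity score at least 50, where 100 means six control SD above control mean; inconclusive = lowest score under 50 but half or more replicates reach 50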;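 also: yeast exposed to compound for 9 h at 30 °C; higher score means more reporter readthrough which indicates perturbed polyadenylation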
# dFosB act-2 = activators of mouse delta FosB DNA binding, confirmation, biochemical, fluorescence polarization, TAMRA-CDK5 oligo, cherry-picked samples; shares compounds with dFosB act-1; purified delta FosB; normalised: neutral wells 0, positive control 100; activation, % at 24.9 µM; 2,400 tested, under 10 active;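 active = highest replicate activation at or above 34% and every replicate reaching that threshold; inconclusive = meets only one of the two criteria; inactive = meets neither criterion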;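 also: higher polarization means more probe DNA bound by delta FosB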
# Active calls of the source: *; ? = inconclusive; . = no result given.
SMILES,ZTA DNA inh,NALP3 yeast inh,dFosB act-1,EBNA-1 inh,NALP1 yeast inh,PolyA inhibitor,dFosB act-2
O=C(N/N=C/c1ccccn1)NC12CC3CC(CC(C3)C1)C2,2,37,0,5,15,3,.
O=C(O)c1ccccc1OC(C(=O)Nc1cc(Cl)cc(Cl)c1)c1ccccc1 (configuration not stated),-13,23,36*,2,22,-1,0
CNCCCOc1ccc(C(C)(C)c2ccccc2)cc1,.,.,.,.,15,-6,.
CC(C)CC(=O)Nc1ccc(C(=O)Cn2nc(C(=O)O)c3ccccc3c2=O)cc1,-1,2,4,-3,-3,-13,.
CCOC(=O)c1c(C)n(CC(O)CN(C)C)c2cc(Br)c(OC)cc12 (configuration not stated),1,9,31*,-3,-2,-3,2
Cc1nn(Cc2ccccc2Cl)c(Cl)c1/C=C/C(=O)OCC(=O)NC(N)=O,1,22,2,13,6,1,.
Cc1sc2nc(SCC(=O)NCc3ccco3)n(C)c(=O)c2c1C,6,3,-4,0,-17,2,.
CN(C)Cc1nc2ccccc2c(=O)n1Cc1nc(C(C)(C)C)cs1,-8,20,-9,9,3,.,.
NNc1nc(Nc2ccccc2)nc(Nc2ccccc2)n1,5,33,46*,-4,-7,-29,-7
CCc1ccccc1NC(=O)C1=CC(c2ccc(OC)c(OC)c2)=NS(=O)(=O)N1C,9,16,-4,4,2,-6,.
O=C(Nc1cccc(-c2nc3ccccc3s2)c1)c1cc(-n2cnnc2)ccc1Cl,-6,14,-6,0,8,-8,.
Cc1ccc2c(c1)C1CN(C)CCC1N2C(=O)COc1ccc(N(C)S(=O)(=O)c2cccs2)cc1 (configuration not stated),-3,15,-15,-4,26,-4,.
COC(=O)c1ccc(N2C(=O)CC(N(C)CCc3ccc(OC)c(OC)c3)C2=O)cc1 (configuration not stated),-25,28,5,-8,3,17,.
CCc1cc2ccc(OC)cc2nc1SCC(=O)Nc1cc(C)on1,-5,12,111*,3,10,1,0
CCCC(=O)Nc1ccccc1-c1nnn(CC(=O)Nc2ccc(OCC)cc2)n1,14,-9,41*,0,14,22,4
Cc1[nH]nc2nc(SCC(=O)NC3CCCCC3)n(-c3ccc(Br)cc3)c(=N)c12,0,14,52*,5,4,10,1
Cc1nn(-c2ccc(Cl)cn2)c2c1C(=O)CC(C)(C)C2Br (configuration not stated),.,.,-5,.,.,.,.
Cc1cc(C(=O)N/N=C/c2cccc(OC(=O)c3cccc(Br)c3)c2)n[nH]1,.,22,30*,.,1,.,3
COc1ccc(C(=O)NCCS(=O)(=O)N2CCN(Cc3ccccc3)CC2)cc1,4,1,-10,2,.,6,.
O=C(Cc1ccsc1)NNC(=O)c1ccccc1O,6,10,-2,10,.,17,.
CC(=O)Nc1ccc2c(c1)C(=O)N(c1cccc(C)c1)C2=O,-3,-2,20*,-2,.,4,4
COc1ccc(C(=O)Oc2ccc[nH]c2=O)cc1,-17,13,-8,-14,24,1,.
N#C/C(=C(/O)c1ccc(Cl)c([N+](=O)[O-])c1)c1nc2ccccc2[nH]1,-14,9,42*,-3,8,-3,2
O=C(c1cccc2c1C(=O)N(Cc1cccnc1)C2)N1CCN(c2ccccc2)CC1,-5,8,2,0,7,-3,.
O=C(COC(=O)c1ccc2c(c1)C(=O)N(c1cccc3ncccc13)C2=O)c1ccc(Cl)cc1,7,4,65*,15,35,7,2
SMILES,ZTA DNA inh,NALP3 yeast inh,dFosB act-1,EBNA-1 inh,NALP1 yeast inh,PolyA inhibitor,dFosB act-2
O=C1CN(C(=O)CSc2nnnn2C2CC2)c2ccccc2N1,1,6,1,.,.,.,.
COc1cccc(NC(=O)Cn2nnc(C(=O)Nc3cc(Cl)ccc3OC)c2N)c1,-9,7,38*,8,34,0,4
CNCCCC1c2ccccc2C=Cc2ccccc21,1,31,3,0,25,14,.
C#CCOCCOCCOCCNc1nc(N2CCN(C(=O)[C@H]([C@@H](C)CC)n3cc([C@@H](N)CC(C)C)nn3)CC2)nc(N2CCN(C(=O)[C@H]([C@@H](C)CC)n3cc([C@@H](N)CC(C)C)nn3)CC2)n1,0,2,31*,-1,-3,-6,0
O=[N+]([O-])c1ccccc1S(=O)(=O)Nc1cccnc1,-9,24,-5,-3,5,22,.
COc1ccc(NC(=O)Cn2nnc(C(=O)Nc3ccc(F)c(Cl)c3)c2N)cc1,-6,0,32*,-11,27,26,4
O=c1[nH]c(SCc2nc3c(cnn3-c3ccccc3)c(=O)[nH]2)nc2ccccc12,.,.,44*,.,8,.,4
Cc1ccccc1Nc1nnc(SCC(=O)NC(=O)Nc2ccc3c(c2)OCCO3)s1,0,3,.,12,10,-10,.
NC(=O)N/N=C/c1ccccc1OCc1cccc2ccccc12,2,21,5,0,3,-8,.
COc1ccc(CCn2c(=N)c(C(=O)NCCN3CCOCC3)cc3c(=O)n4cccc(C)c4nc32)cc1OC,12,17,22*,-6,31,9,0
NNc1nc(Nc2ccc([N+](=O)[O-])cc2)nc(N2CCCCCC2)n1,4,24,67*,-7,12,5,5
Cc1cc2nc3ccc(=[N+](C)C)cc-3sc2cc1N,.,.,-174,.,12,19,.
O=c1[nH]nc(-c2ccccc2)c2ccccc12,11,5,-6,6,24,25,.
CCCCC(=O)Nc1nnc(S(=O)(=O)N(CC)c2ccccc2)s1,22,0,18*,9,6,-6,-1
CC(=O)C1(O)C(C)CC2C3CC=C4CC(O)CCC4(C)C3CCC21C (configuration not stated),.,.,-4,.,.,.,.
COc1cc(/C=C(/C#N)c2nc3ccccc3[nH]2)ccc1OCC(=O)Nc1ccccc1C,12,14,-7,-11,10,.,.
CCn1c(=O)n(CC)c2cc(N3CCCC3)c(NC(=O)c3ccc(C)c([N+](=O)[O-])c3)cc21,-16,-11,-7,-1,24,-13,.
